The record followed here is PubChem BioAssay (NCATS).

Experiment [1] deals with Lysosomal acid glucosylceramidase (Homo sapiens) (UniProt P04062). The experiment can be described thus: Glucocerebrosidase-p2 (AID 348; in the data active means potency below about 10 µM; further: potency means the concentration at half of the fitted maximal effect). As to conditions: purified GBA, blue fluorogenic substrate, 40 min. An outline of the steps:
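Normal human glucocerebrosidase (0.2 nM) with blue fluorogenic substrate (80 uM final) in citrate/phosphate pH 5.9 with 10mM sodium taurocholate, 0.01% tween-20; 40 min RT, NaOH/glycine stop; fluorescence Ex 365/Em 440; AC50 from a titration from 0.6 nM upwards.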

Experiment [2] can be described thus: AP1 Signaling Pathway (AID 357).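 Further: ME-180 reporter cells stimulated with EGF at its EC50 level; on the % scale 0 is the no-effect control and ±100 the full control effect.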 The conditions noted are these: ME-180 AP-1-bla reporter, EGF-induced, beta-lactamase ratio, 5 h; at 7.69 µM (top of the series) unless noted. An outline of the steps:
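Beta-lactamase reporter under AP-1 response element, ME-180 background. Stimulus: EC50 EGF. Compound exposure 5 h, 37 °C. Detection: CCF4, 2.5 h RT, 460/530 nm. Values: AC50 from titration.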

Experiment [3] deals with Cytochrome P450 1A2 (Homo sapiens) (UniProt P05177). The experiment can be described thus: p450-cyp1a2 (AID 410; calls by dose curve; further: potency means the concentration at half of the fitted maximal effect). As to conditions: recombinant CYP1A2, luciferin-ME demethylation, luminescence; series mostly up to 57 µM. A digest of the protocol: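 Read-out is luminescence from luciferin produced by CYP1A2 demethylation of Luciferin-ME (100uM, at Km). Detection reagent stopped the 60 min NADPH-dependent reaction; signals were normalized to 57 uM furafylline.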

Experiment [4] in a line: NFAT Signaling Pathway (AID 444).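 Further: carbachol stimulus at about its EC50 of 1 µM final; on the % scale 0 is the no-effect control and ±100 the full control effect.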 As to conditions: Jurkat NFAT-bla M1, carbachol, beta-lactamase ratio, 5 h; at 7.69 µM (top of the series) unless noted. An outline of the steps: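 Read-out: CCF4 FRET ratio (460 nm/530 nm) after 1 h RT dye loading, used for %activity and AC50 from titration series. Cells: Jurkat NFAT-β-lactamase/M1 line, treated with compound plus 1 uM carbachol for 5 h, 37 °C.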

Experiment [5] is described as follows: Stat Signaling Pathway (AID 446).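 Further: ME-180 cervical cancer cells given 40 pM IL-6 alongside compound; SIE-controlled beta-lactamase reporter measured as 460/530 nm FRET emission ratio; on the % scale 0 is the no-effect control and ±100 the full control effect.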 As to conditions: ME-180 (cervical carcinoma) SIE beta-lactamase reporter, IL-6 stimulated, 5 h; at 7.69 µM (top of the series) unless noted. A digest of the protocol:
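Compound effects on IL-6-induced STAT reporter activity were measured in ME-180 cells. After overnight culture, cells were co-treated with 40 pM IL-6 for 5 hrs before beta-lactamase substrate loading at room temperature.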

Experiment [6] has as its target Glucocorticoid receptor (Homo sapiens) (UniProt P04150). The experiment can be described thus: GR-GFP Redistribution (AID 450;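 active means compounds whose dose series gives a full or clear partial fitted curve of increased nuclear translocation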; further: potency means the concentration at half of the fitted maximal effect). The conditions noted are these: U2OS GR-GFP nuclear translocation, laser cytometry, 2 h.
For experiment [7] the target is unchanged. The experiment can be described thus: GR-EFC Redistribution (AID 451; calls by dose curve; further: potency means the concentration at half of the fitted maximal effect). The conditions noted are these: CHO-K1 GR-EFC translocation, beta-gal luminescence, 2 h. A digest of the protocol: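 Translocation of GR-ED fusion to nuclear EA restores b-gal, read by luminescence after 1 h room-temperature detection. Engineered CHO-K1 biosensor cells, 1,000/well, exposed 2 h at 37 C to titrations up to 46 uM final.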

Experiment [8] has as its target Mitogen-activated protein kinase 10 (Mus musculus) (UniProt Q61831). The experiment is described as follows: JNK3 AlphaScreen Assay (AID 530).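 Further: kinase came from lysate of stimulated human HepG2 cells; signal reports phosphorylation of biotinylated GST-cJun 1-79 at Ser73 with 10 µM ATP; on the % scale 0 is the no-effect control and ±100 the full control effect.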 The conditions noted are these: JNK3 lysate, c-Jun phosphorylation; series mostly up to 57.1 µM. A digest of the protocol:
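Kinase buffer: 20 mM Tris-HCl pH 7.6, 10 mM MgCl2, 1 mM DTT, 0.1 mM Na3VO4, 0.01% Tween-20; ATP 10 uM. Substrate biotin-GST-cJun(1-79), enzyme from activated HepG2 lysates. Detection by Ser73 phospho-antibody AlphaScreen.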

The target of experiment [9] is 3',5'-cyclic-AMP phosphodiesterase 4B (Homo sapiens) (UniProt Q07343). The experiment can be described thus: qHTS Assay for Inhibitors of PDE-IV (AID 607; active means well fitted activation curve with a large enough effect in the main read-out, with a control signal flat, not every such curve was filed as active; further: % of control where 0% means no effect). As to conditions: HEK293 ACTOne CNG channel cells, membrane potential fluorescence; series mostly up to 22.9 µM. An outline of the steps:
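ACTOne HEK293 cells carry a modified cAMP-gated CNG channel and express endogenous PDE4; plated 1000 cells/well, compounds up to 22.9 uM final. Membrane-potential dye fluorescence (ex 535/em 590) was read; parental cells received 10 uM forskolin + 100 uM RO 20-1724.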

Experiment [10] concerns the target Cytochrome P450 3A4 (Homo sapiens) (UniProt P08684). The experiment is described as follows: qHTS Assay for Activators of Cytochrome P450 3A4 (AID 885; active means well fitted curve in the direction sought with a large enough effect; an effect the other way counts as inactive or inconclusive; further: nearly all actives have a fitted effect of over 65% in size). The conditions noted are these: recombinant CYP3A4, Luciferin-PPXE luminescence, 60 min; series mostly up to 57.1 µM. An outline of the steps: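 CYP3A4 activity: Luciferin-PPXE O-dealkylation, 25uM substrate, 200mM KPO4, RT throughout. Read-out is luciferase luminescence; higher values reflect activation.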

Experiment [11] in a line: Confirmation and Secondary Assay for Modulators of Hemoglobin Beta Chain Splicing at IVS2 654 locus (AID 910; active means well fitted curve in the direction sought with a large enough effect; an effect the other way counts as inactive or inconclusive;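 further: HeLa cells stably carrying EGFP split by mutant beta-globin IVS2-654 intron; per-well total GFP intensity by laser scanning cytometry after 2-day treatment; % of control where 0% means no effect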). The conditions noted are these: HeLa EGFP-654 splicing reporter, GFP fluorescence, 48 h; series mostly up to 38.3 µM. An outline of the steps:
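Readout: per-well total peak green fluorescence (488 nm ex, 500–520 nm em) from objects 5–250 µm, reflecting correct splicing of an EGFP-654 reporter. Compounds were applied for 2 days at 37 °C to overnight-plated HeLa EGFP-654 cells; controls were DMSO and 500 nM IVS2-654 PNA.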

Experiment [12] addresses Ubiquitin carboxyl-terminal hydrolase 1 (Homo sapiens) (UniProt O94782). The experiment can be described thus: Inhibitors of USP1/UAF1: Pilot qHTS (AID 504865; active means well fitted curve in the direction sought with a large enough effect; an effect the other way counts as inactive or inconclusive; further: nearly all actives have a fitted effect of over 35% in size; further: potency means the concentration at half of the fitted maximal effect). As to conditions: purified USP1/UAF1, Ub-rhodamine cleavage fluorescence; series mostly up to 54.9 µM. A digest of the protocol:
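Deubiquitinase activity followed as kinetic rhodamine fluorescence release from 150 nM Ub-Rho. 1 nM USP1/UAF1 with compound, after 15 min room-temperature preincubation, in HEPES pH 7.8 buffer containing TCEP, EDTA, BSA and Tween-20.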

Experiment [13] is described as follows: Primary qHTS for small molecule stabilizers of the endoplasmic reticulum resident proteome: Secreted ER Calcium Modulated Protein (SERCaMP) assay (AID 1508630; active means well fitted curve in the direction sought with a large enough effect; an effect the other way counts as inactive or inconclusive; further: on the % scale 0 is the no-effect control and ±100 the full control effect). The conditions noted are these: SH-SY5Y GLuc-SERCaMP (Gaussia luciferase released on ER calcium loss) secretion, thapsigargin, luminescence; series mostly up to 38.4 µM. A digest of the protocol:
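The SH-SY5Y reporter protocol was run at 3 concentrations up to 38.3 uM (primary) or 11 concentrations (follow-up): 16 h compound, 100 nM thapsigargin for 4 h, then extracellular luciferase luminescence.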

In experiment [14] the target is Dual specificity protein kinase CLK4 (Homo sapiens) (UniProt Q9HAZ1). The experiment can be described thus: qHTS Assay for Inhibitors of CDC-like Kinase 4 (ADP-FP Assay) (AID 1795; active means well fitted curve in the direction sought with a large enough effect; an effect the other way counts as inactive or inconclusive;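 further: recombinant human CLK4 phosphorylating RS repeat peptide at 1 µM ATP; on the % scale 0 is the no-effect control and ±100 the full control effect; nearly all actives have a fitted effect of over 60% in size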). The conditions noted are these: Transcreener ADP fluorescence polarization; series mostly up to 50 µM. An outline of the steps: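 Kinase activity was measured as ADP production using Transcreener orange tracer (4 nM) and ADP antibody (1 ug/mL) fluorescence polarization, with ADP calculated from a calibration curve. The 1 h reaction contained 6.25 nM Clk4, 1 uM ATP and 100 uM RS peptide at pH 7.5 with Mg2+.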

Experiment [15] has as its target Cytochrome P450 2C19 (Homo sapiens) (UniProt P33261). The experiment can be described thus: qHTS Assay for Inhibitors and Substrates of Cytochrome P450 2C19 (AID 899; active means well fitted curve in the direction sought with a large enough effect; an effect the other way counts as inactive or inconclusive; further: potency means the concentration at half of the fitted maximal effect; nearly all actives have a fitted effect of over 60% in size). The conditions noted are these: recombinant CYP2C19, luciferin-H EGE luminescence; series mostly up to 57.1 µM. A digest of the protocol: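 Reactions contain 5nM enzyme, 10uM Luciferin-H EGE (KM) and 50mM KPO4; compound preincubates 10 min at 37C, NADPH regeneration starts turnover for 60 min. Luminescence after detection reagent gives activity.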

Structures are written as SMILES. A number with no mark means an inactive call. Results filed as inconclusive are left out. Calls of active or inactive are those of the source. Unless noted, the call rests on the fitted dose curve; in most records, active means well fitted curve in either direction with a large enough effect (not every such curve was filed as active); inconclusive means small, poorly fitted or top-dose-only effect, or another doubt; inactive means flat fitted curve, though single readings scatter.

Sequence of Cytochrome P450 1A2 (Homo sapiens) (P05177 whole entry, looked up): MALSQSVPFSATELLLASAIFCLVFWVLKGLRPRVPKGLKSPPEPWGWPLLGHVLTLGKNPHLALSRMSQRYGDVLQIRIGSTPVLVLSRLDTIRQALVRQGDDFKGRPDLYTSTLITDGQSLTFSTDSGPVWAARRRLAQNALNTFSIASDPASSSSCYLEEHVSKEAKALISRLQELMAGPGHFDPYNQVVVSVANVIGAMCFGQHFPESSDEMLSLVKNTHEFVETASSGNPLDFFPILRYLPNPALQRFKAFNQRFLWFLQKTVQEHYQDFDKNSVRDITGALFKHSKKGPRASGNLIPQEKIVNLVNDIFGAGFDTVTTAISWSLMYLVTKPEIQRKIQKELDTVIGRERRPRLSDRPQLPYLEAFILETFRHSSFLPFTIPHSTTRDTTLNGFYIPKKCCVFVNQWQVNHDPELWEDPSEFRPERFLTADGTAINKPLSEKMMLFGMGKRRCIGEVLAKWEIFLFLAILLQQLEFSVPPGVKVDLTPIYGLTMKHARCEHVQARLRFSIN
Sequence of Cytochrome P450 3A4 (Homo sapiens) (P08684 whole entry, looked up): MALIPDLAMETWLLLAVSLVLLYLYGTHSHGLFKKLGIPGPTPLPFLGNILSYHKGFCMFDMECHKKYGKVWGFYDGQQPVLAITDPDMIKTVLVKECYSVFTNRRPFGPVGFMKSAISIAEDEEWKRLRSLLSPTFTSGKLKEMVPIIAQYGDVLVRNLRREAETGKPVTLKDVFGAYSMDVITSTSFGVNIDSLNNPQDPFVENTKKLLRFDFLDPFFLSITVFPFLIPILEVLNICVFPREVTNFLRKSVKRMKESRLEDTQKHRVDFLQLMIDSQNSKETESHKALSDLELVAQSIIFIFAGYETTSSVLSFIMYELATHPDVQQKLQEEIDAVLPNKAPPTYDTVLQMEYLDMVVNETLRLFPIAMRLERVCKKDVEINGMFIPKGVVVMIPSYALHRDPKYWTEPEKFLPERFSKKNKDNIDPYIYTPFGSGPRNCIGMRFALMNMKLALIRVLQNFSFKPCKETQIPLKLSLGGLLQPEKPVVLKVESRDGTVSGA
Sequence of Lysosomal acid glucosylceramidase (Homo sapiens) (P04062 whole entry, looked up): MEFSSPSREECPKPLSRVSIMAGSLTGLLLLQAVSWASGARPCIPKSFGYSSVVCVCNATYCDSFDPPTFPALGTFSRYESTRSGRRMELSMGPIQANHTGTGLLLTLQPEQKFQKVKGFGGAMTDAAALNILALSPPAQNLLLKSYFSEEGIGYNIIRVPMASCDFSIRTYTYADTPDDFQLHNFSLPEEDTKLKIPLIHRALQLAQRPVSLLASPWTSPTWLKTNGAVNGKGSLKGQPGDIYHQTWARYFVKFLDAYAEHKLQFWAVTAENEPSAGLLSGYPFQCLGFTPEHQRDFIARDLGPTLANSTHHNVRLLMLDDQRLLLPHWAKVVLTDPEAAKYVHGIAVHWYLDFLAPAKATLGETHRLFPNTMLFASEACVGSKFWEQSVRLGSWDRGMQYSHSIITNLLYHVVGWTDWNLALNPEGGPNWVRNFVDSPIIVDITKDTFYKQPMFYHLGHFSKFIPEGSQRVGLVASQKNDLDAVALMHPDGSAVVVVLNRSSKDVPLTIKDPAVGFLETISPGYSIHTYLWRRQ
Sequence of Ubiquitin carboxyl-terminal hydrolase 1 (Homo sapiens) (O94782 whole entry, looked up): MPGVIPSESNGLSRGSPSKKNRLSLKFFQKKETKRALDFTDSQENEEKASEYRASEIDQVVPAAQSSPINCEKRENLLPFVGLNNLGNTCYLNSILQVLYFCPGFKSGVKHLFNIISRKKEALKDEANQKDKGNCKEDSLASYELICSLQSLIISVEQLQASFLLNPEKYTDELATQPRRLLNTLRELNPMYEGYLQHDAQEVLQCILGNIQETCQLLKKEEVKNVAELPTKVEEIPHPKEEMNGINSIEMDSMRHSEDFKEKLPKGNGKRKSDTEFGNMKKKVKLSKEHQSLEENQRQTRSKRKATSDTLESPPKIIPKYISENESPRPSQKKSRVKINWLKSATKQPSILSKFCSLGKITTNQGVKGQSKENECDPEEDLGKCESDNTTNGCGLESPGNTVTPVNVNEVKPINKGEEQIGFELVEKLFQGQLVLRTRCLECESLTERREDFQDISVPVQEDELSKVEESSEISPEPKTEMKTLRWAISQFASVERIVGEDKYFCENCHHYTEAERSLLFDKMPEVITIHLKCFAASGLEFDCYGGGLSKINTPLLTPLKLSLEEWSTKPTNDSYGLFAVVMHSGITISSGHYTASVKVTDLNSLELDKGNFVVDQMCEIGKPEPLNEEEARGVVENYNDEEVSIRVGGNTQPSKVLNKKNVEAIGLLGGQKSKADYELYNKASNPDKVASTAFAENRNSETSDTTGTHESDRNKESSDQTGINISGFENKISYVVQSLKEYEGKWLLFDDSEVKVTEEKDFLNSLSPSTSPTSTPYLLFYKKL
Sequence of 3',5'-cyclic-AMP phosphodiesterase 4B (Homo sapiens) (Q07343 whole entry, looked up): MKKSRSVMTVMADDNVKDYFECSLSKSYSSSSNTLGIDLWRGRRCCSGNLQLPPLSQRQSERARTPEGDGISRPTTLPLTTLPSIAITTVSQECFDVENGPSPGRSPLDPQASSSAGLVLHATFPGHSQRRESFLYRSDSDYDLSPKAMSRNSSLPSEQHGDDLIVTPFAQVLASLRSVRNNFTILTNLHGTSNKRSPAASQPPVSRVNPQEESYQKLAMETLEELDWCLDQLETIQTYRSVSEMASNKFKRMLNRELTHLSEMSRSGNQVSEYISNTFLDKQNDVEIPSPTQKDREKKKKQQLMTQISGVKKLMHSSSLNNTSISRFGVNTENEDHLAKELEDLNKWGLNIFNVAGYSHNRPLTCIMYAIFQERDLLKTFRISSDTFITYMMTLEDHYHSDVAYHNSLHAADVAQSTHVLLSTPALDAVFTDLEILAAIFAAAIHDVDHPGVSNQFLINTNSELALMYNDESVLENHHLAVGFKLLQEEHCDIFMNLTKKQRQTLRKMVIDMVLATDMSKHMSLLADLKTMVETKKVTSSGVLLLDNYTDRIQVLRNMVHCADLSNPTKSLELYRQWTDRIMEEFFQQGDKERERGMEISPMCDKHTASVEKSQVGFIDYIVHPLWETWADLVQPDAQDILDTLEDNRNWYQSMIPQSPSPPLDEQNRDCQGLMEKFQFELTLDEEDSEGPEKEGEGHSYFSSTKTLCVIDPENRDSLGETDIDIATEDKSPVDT
Sequence of Glucocorticoid receptor (Homo sapiens) (P04150 whole entry, looked up, the tested form may be a part): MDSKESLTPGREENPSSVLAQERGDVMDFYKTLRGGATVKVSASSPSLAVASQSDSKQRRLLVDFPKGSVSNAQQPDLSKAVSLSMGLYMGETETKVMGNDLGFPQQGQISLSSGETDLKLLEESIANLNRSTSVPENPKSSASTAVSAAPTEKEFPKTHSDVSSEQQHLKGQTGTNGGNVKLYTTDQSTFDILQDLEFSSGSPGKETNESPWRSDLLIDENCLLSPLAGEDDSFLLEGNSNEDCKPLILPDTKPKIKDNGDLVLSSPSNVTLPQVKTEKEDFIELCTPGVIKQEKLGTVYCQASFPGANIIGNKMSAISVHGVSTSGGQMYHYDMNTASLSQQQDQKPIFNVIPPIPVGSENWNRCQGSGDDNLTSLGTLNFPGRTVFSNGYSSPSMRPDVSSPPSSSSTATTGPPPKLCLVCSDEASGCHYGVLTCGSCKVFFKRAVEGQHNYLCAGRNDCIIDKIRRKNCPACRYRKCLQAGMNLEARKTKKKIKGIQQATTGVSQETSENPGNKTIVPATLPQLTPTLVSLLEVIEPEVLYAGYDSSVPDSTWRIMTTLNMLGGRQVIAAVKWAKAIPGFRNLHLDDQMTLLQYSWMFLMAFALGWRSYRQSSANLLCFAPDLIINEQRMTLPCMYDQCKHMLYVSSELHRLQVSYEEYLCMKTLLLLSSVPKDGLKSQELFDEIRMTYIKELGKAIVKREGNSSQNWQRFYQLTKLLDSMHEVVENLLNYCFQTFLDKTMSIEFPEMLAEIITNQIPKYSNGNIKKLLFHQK
Sequence of Cytochrome P450 2C19 (Homo sapiens) (P33261 whole entry, looked up): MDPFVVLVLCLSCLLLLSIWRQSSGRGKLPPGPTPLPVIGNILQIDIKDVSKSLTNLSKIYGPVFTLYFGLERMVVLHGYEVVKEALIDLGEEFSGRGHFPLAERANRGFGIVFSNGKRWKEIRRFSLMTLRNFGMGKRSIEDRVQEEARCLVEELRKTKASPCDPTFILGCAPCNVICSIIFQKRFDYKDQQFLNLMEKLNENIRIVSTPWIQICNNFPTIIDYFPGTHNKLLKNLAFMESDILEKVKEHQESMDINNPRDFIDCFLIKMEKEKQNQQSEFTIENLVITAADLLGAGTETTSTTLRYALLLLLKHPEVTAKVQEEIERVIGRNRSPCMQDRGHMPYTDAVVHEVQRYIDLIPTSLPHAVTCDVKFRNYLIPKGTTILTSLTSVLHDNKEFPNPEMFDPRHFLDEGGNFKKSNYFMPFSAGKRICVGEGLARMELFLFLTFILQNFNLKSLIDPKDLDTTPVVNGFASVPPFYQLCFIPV
Sequence of Dual specificity protein kinase CLK4 (Homo sapiens) (Q9HAZ1 whole entry, looked up): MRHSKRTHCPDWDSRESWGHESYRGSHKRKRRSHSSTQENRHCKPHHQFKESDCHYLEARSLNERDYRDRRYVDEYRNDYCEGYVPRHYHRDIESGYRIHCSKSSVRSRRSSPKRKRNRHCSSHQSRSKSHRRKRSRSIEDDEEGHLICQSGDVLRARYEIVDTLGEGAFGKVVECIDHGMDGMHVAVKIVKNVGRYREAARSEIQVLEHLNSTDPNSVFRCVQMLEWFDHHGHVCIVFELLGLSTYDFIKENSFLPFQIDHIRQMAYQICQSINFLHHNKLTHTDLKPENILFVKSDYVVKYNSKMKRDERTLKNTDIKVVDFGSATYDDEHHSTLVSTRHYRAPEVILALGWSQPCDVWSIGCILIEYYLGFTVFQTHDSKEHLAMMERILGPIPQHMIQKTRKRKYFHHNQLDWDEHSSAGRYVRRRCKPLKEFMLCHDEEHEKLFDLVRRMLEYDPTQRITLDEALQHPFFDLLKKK

Turning to `COCCNc1ccnc(-c2c(C)noc2C)n1`, the Potency in experiment [1] is over 11.4 µM; in [3], 2.51 µM (active); in [6], over 46 µM; in experiment [7], over 46 µM. For the same molecule, the activity change, negative = inhibition in [2] is 3.45%; in experiment [4], 9%. Also, in [5], the activity, negative = inhibition is 5.3%. For the same molecule, the Potency entry in [8], in [9], in [10], in experiment [11] and in experiment [12] was “inactive” throughout. For the same molecule, the result in experiment [13] was inactive.
As for `COc1ccc2[nH]cc(CCNc3cc(-c4ccccc4CN(C)C)ncn3)c2c1`, the activity change, negative = inhibition in [2] was 14.9%; in [4], -12.7%. In addition, the activity, negative = inhibition in [5] was 6.88%. The Potency in experiment [6] and in experiment [7] was over 46 µM in each case. Also, the Potency result in [8], in experiment [9], in experiment [14] and in experiment [12] was “inactive” throughout. For the same molecule, the outcome in [13] was inactive.
As for `O=c1c(CCc2ccccc2)nc2cncnc2n1-c1ccccc1`, the Potency in experiment [1] was over 11.4 µM; in [3], 15.8 µM (active); in experiment [6] it was over 9.22 µM; in [7], over 46 µM. Moreover, the activity change, negative = inhibition in [2] was -24.4%; in experiment [4] it was -14%. In addition, the activity, negative = inhibition in experiment [5] is -17.6%. Moreover, the Potency entry in [8] is “inactive”. The outcome in experiment [13] was inactive.
As for `N#Cc1cccc(-c2nc(NCc3ccccc3)c3ccccc3n2)c1`, the Potency is over 11.4 µM in experiment [1]; 0.398 µM (active) in experiment [3]; over 46 µM in experiment [6]; over 46 µM in [7]; 6.31 µM (active) in experiment [15]; 15.8 µM (active) in experiment [12]. Further, the activity change, negative = inhibition in experiment [2] is -14.6%; in experiment [4], -13.5%. For the same molecule, the activity, negative = inhibition in [5] is -8.06%. For the same molecule, the Potency entry in [8] and in experiment [10] was “inactive” throughout. Further, the outcome in [13] was inactive.
Regarding `CN(C)c1ncc2nc(-c3ccc(F)cc3)c(=O)n(CCC#N)c2n1`, the Potency in [1] is over 11.4 µM; in [3], 1.26 µM (active); in experiment [6] it was over 9.22 µM; in experiment [7] it was over 46 µM. In addition, the activity change, negative = inhibition in experiment [2] was 4.59%; in [4], 8.55%. Also, in experiment [5], the activity, negative = inhibition is 23.5%. Further, the Potency entry in [8] and in [9] was “inactive” each time. Besides, the outcome in [13] was inactive.
On to `CN(C)C(=O)c1ccc(-c2nccc(NCc3cccnc3)n2)cc1`, for which the Potency is over 11.4 µM in [1], 15.8 µM (active) in [3], over 46 µM in experiment [6] and over 46 µM in experiment [7]. The activity change, negative = inhibition was -3.36% in experiment [2] and 3.73% in experiment [4]. Also, the activity, negative = inhibition in experiment [5] is 2.62%. Further, the Potency entry in experiment [8], in [9], in experiment [10], in experiment [11] and in experiment [12] was “inactive” throughout. Moreover, the outcome in experiment [13] was inactive.
